IDE exosite FP: displaces the probe from the exo-site of human IDE | 17,000 compounds, 6.3% hits | purified IDE, FL-6b probe fluorescence polarization; active compounds read low | P14735 | z-score at 20 µM;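 active = z-score of -3 or lower, meaning strong loss of probe binding signal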;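 note: His-tagged human IDE residues 42-1019 made in E. coli with 30 nM FL-6b probe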
A number is an active result. Shown is part of a subset that was picked to be rich in hits.

`CC(=O)N1[C@@H]2CN(S(=O)(=O)c3ccccc3C)c3ccccc3[C@@H]2[C@@H]1CO` gave IDE exosite FP inactive.
For CC(C)C#Cc1ccc([C@@H]2[C@@H](CO)N(C(=O)CN(C)C)[C@H]2C#N)cc1 the results were IDE exosite FP inactive.
`COc1cccc(C(=O)Nc2ccc3c(c2)C(=O)N(C)[C@H]2CC[C@@H](CC(=O)NCc4ccc(F)cc4)O[C@H]2CO3)c1` gave IDE exosite FP inactive.
Screening CCCNC(=O)N1CC2(C1)CN(Cc1ccc(F)cc1)[C@H](CO)c1[nH]c3cc(OC)ccc3c12 returned IDE exosite FP inactive.
`COc1ccc2c3c(n(C)c2c1)[C@@H](CO)N(Cc1nccs1)CC31CCN(CC2CCCC2)CC1` gave IDE exosite FP inactive.
For O=C(CC1CC1)N1CC(=O)N2[C@H](CO)[C@@H](c3ccc(/C=C/c4ccccc4)cc3)[C@H]2C1 the results were IDE exosite FP -3.3.
For Cc1cccc(-c2ccc([C@H]3[C@@H](CO)N4CCCCN(CCC(F)(F)F)C[C@H]34)cc2)c1 the results were IDE exosite FP -3.6.
Screening Cc1cccc(-c2ccc([C@H]3[C@@H](CO)N4CCCCN(S(=O)(=O)c5cccs5)C[C@@H]34)cc2)c1 returned IDE exosite FP inactive.
CO[C@H]1CN(C)C(=O)c2cc(NC(=O)c3cnccn3)ccc2OC[C@@H](C)NC[C@H]1C was read as IDE exosite FP inactive.
`OC[C@@H]1[C@H](c2ccc(-c3cccnc3)cc2)[C@H]2CN(CC3CC3)CCCCN12` gave IDE exosite FP inactive.
For O=C(C[C@@H]1CC[C@@H](NC(=O)Nc2ccc(C(F)(F)F)cc2)[C@@H](CO)O1)NCc1cccc(F)c1 the results were IDE exosite FP inactive.
For N#C[C@@H]1N[C@@H](CO)[C@@H]1c1ccc(-c2ccccc2F)cc1 the results were IDE exosite FP inactive.
Screening C/C=C/c1ccc([C@@H]2[C@@H](CO)N3C(=O)CN(C(=O)NC4CCCC4)C[C@@H]23)cc1 returned IDE exosite FP -3.2.
CCC(=O)N1[C@H](CO)[C@H](c2ccc(-c3cccc(F)c3)cc2)[C@@H]1CNC(C)=O was read as IDE exosite FP inactive.
For C[C@@H]1CN([C@H](C)CO)C(=O)c2ccccc2-c2ccccc2CO[C@H]1CN(C)C(=O)Nc1ccnc(N2CCOCC2)c1 the results were IDE exosite FP inactive.
For OC[C@@H]1[C@@H](c2ccc(/C=C/c3ccccc3)cc2)[C@H]2CN(Cc3ccncc3)CCCCN12 the results were IDE exosite FP -5.15.
For O=C(Nc1ccccc1)N1CCCCN2[C@@H](CO)[C@H](c3ccc(C4=CCCCC4)cc3)[C@@H]2C1 the results were IDE exosite FP inactive.
Screening Cc1ccc(S(=O)(=O)N(C)C[C@@H]2OCCCC[C@@H](C)Oc3ccc(NC(=O)c4ccncc4)cc3C(=O)N([C@@H](C)CO)C[C@@H]2C)cc1 returned IDE exosite FP inactive.
`COc1ccc2c3c([nH]c2c1)[C@@H](CO)N(CC1CC1)CC31CCN(C(=O)Nc2cccc(F)c2)CC1` gave IDE exosite FP inactive.
For COc1cccc(-c2ccc([C@@H]3[C@H]4CN(C(=O)NC(C)C)CCCCN4[C@H]3CO)cc2)c1 the results were IDE exosite FP -8.03.
For CCCNC(=O)N(C)C[C@H]1Oc2ncc(C#CC3CCCCC3)cc2C(=O)N([C@@H](C)CO)C[C@H]1C the results were IDE exosite FP inactive.
Screening COc1cccc(C#Cc2ccc([C@@H]3[C@@H](CO)N4C(=O)CN(C(=O)c5ccncc5)C[C@@H]34)cc2)c1 returned IDE exosite FP -3.2.
Screening C[C@@H]1COCn2nncc2CC[C@H](Cc2ccc(-c3ccccc3)cc2)C(=O)N1 returned IDE exosite FP inactive.
Screening O=C(Nc1cc(F)ccc1F)N[C@H]1CC[C@@H](CC(=O)N2CCc3ccccc3C2)O[C@@H]1CO returned IDE exosite FP inactive.
COc1ccc(C#Cc2ccc([C@@H]3[C@@H](CO)N4CCCCN(C(=O)Nc5ccc(F)cc5)C[C@@H]34)cc2)cc1 was read as IDE exosite FP inactive.
For C[C@@H]1CN([C@@H](C)CO)C(=O)c2cccc(N(C)C)c2O[C@@H]1CN(C)C(=O)Nc1ccc(F)cc1 the results were IDE exosite FP inactive.
CS(=O)(=O)N1CC(=O)N2[C@H](CO)[C@@H](c3ccc(C#Cc4ccc(F)cc4)cc3)[C@H]2C1 was read as IDE exosite FP inactive.
For CCCNC(=O)N1CC2(CCN(Cc3nccs3)CC2)c2c([nH]c3cc(OC)ccc23)[C@H]1CO the results were IDE exosite FP inactive.
For CN1c2ccc(C#Cc3cccnc3)cc2[C@@H]2[C@@H](CCN2C(=O)CN2CCOCC2)[C@H]1CO the results were IDE exosite FP inactive.
For OC[C@H]1[C@@H](c2ccc(C3=CCCC3)cc2)[C@@H]2CN(Cc3ccncc3)CCCCN12 the results were IDE exosite FP inactive.
Screening CC(=O)N1CC(=O)N2[C@@H](CO)[C@H](c3ccc(-c4ccccc4)cc3)[C@@H]2C1 returned IDE exosite FP inactive.
`Cc1cccc(-c2ccc([C@H]3[C@H]4CN(Cc5ccncc5)CCCCN4[C@H]3CO)cc2)c1` gave IDE exosite FP -5.
Screening OC[C@H]1[C@@H](c2ccc(/C=C/c3ccccc3)cc2)[C@H]2CN(Cc3ccncc3)CCCCN21 returned IDE exosite FP -5.74.
`COc1ccc2c3c([nH]c2c1)[C@H](CO)N(Cc1nccs1)CC31CCN(C(=O)C2CCCCC2)CC1` gave IDE exosite FP inactive.
O=C(c1ccc(F)cc1)N1CC(=O)N2[C@@H](CO)[C@H](c3ccc(-c4ccccc4F)cc3)[C@@H]2C1 was read as IDE exosite FP inactive.
`CC(=O)NC[C@@H]1[C@H](c2ccc(-c3cccc(F)c3)cc2)[C@@H](CO)N1C(C)=O` gave IDE exosite FP inactive.
Cc1ccccc1-c1ccc([C@@H]2[C@@H](CO)N3CCCCN(CC4CC4)C[C@H]23)cc1 was read as IDE exosite FP -6.79.
For CS(=O)(=O)N1CC(=O)N2[C@H](C1)[C@@H](c1ccc(C#Cc3ccc(F)cc3)cc1)[C@@H]2CO the results were IDE exosite FP inactive.
Screening O=C(c1ccc(F)cc1)N1CC(=O)N2[C@H](CO)[C@@H](c3ccc(C#CCC4CCCC4)cc3)[C@H]2C1 returned IDE exosite FP inactive.
Cn1cnc(S(=O)(=O)N2CCCCN3[C@@H](CO)[C@H](c4ccc(C#CC5CCCC5)cc4)[C@@H]3C2)c1 was read as IDE exosite FP inactive.
`CO[C@H]1CN(C)C(=O)c2cc(NC(=O)c3cnccn3)ccc2OC[C@H](C)NC[C@@H]1C` gave IDE exosite FP inactive.
`O=C(C1CCOCC1)N1CC(=O)N2[C@H](C1)[C@H](c1ccc(/C=C/c3ccccc3)cc1)[C@@H]2CO` gave IDE exosite FP -3.3.
`COc1ccc(-c2ccc([C@H]3[C@H]4CN(C(=O)C5CC5)CC(=O)N4[C@H]3CO)cc2)cc1` gave IDE exosite FP inactive.
For CN1CCCCN2[C@H](C1)[C@H](c1ccc(C#Cc3ccccc3F)cc1)[C@@H]2CO the results were IDE exosite FP -3.9.
`O=C(CCN1CCCCC1)N[C@H]1CC[C@@H](CC(=O)N2CCC(Cc3ccccc3)CC2)O[C@@H]1CO` gave IDE exosite FP inactive.
Screening CC(C)COC(=O)N(C)C[C@H]1OCc2ccccc2-c2ccccc2C(=O)N([C@H](C)CO)C[C@@H]1C returned IDE exosite FP inactive.
For CS(=O)(=O)N1CC(=O)N2[C@H](C1)[C@H](c1ccc(C#Cc3cccc(F)c3)cc1)[C@@H]2CO the results were IDE exosite FP -8.4.
